# Measured values published in PubChem BioAssay (NCATS).
# Activity calls are given as the source filed them. Calls come from the whole dose curve; as a rule, active = well fitted activation curve with a large enough effect; inconclusive = small, poorly fitted or top-dose-only effect; inactive = flat fitted curve, though single readings scatter.
# Assay: Cellular Toxicity (caspase-3) N2a (AID 665);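 note: compound exposure lasted 16 h at 37 °C before readout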
# Settings: N2a cells, luminescence, normalized: DMSO 0%, 10 µM staurosporine 100%; series mostly up to 92.2 µM
# Excerpt: NIH Chemical Genomics Center [NCGC]
# NIH Molecular Libraries Screening Centers Network [MLSCN]
# National Institutes of Environmental Health Sciences [NIEHS]
# National Toxicology Program [NTP]
# We have developed a 1536-well cell-based assay for quantitative high throughput screening (qHTS) against a number of cell lines to determine in vitro caspase 3/7 activity of small molecules. This particular assay uses the N2a cell line which is derived from mouse neuroblastoma.
# NCGC Assay Protocol Summary:
# The Caspase-Glo 3/7 assay (Promega) is a homogeneous method to measure caspase-3 and caspase-7 activities in cultured cells. The quantitation of caspase 3/7 activity is based on the cleavage of a peptide-aminoluciferin substrate. After caspase cleaves the substrate the free aminoluciferin is liberated and serves as the substrate of luciferase, which generates the light. The luminescent signal is proportional to the amount of caspase 3/7 activity present.
# Using the Caspase-Glo 3/7 assay, the amount of caspase 3/7 activity was measured in the N2a cells with complete culture medium following compound treatment for 16 hours. The assay was performed in opaque white 1536-well plates. In the screen, staurosporine and doxorubicin were used as positive controls. Library compounds were measured for their ability to cause the activation of caspase 3/7 in the cell line, as reflected by an increase in luminescence signal, in a concentration-dependent manner. Data were normalized to the controls for basal activity (DMSO only) and 100% stimulation (10 uM staurosporine). AC50 values were determined from concentration-response data modeled with the standard Hill equation.
# qHTS protocol for caspase 3/7 assay in mouse N2a cell line
# [Step] [Parameter] [Value] [Description]
# 1. Reagent; 5 uL; 1500 mouse N2a cells/well
# 2. Time; 5 hr; 37 °C incubation
# 4. Controls; 23 nL; doxorubicin 7 pM to 100 uM & staurosporine 1.4 pM to 20 uM
# 5. Time; 16 hr; 37 °C incubation
# 6. Reagent; 5 uL; Caspase-Glo 3/7 reagent
# 7. Time; 1 hr; Room Temperature
# 8. Detection; Luminescence; Viewlux plate reader
# Keywords: caspase 3/7, apoptosis, mouse N2a cell line, luminescence, NTPHTS, NTPHTS_NCGC, NIEHS, EPA, DSSTox, MLSMR, MLSCN, NIH Roadmap, qHTS, NCGC
row,Compound,outcome
1,CCOc1ccc2c(c1)C(C)=CC(C)(C)N2,inactive
2,O=S(=O)(O)O,inactive
3,O=C(O)CCC(=O)C(=O)O,inactive
4,CC1=C2[C@@H]([C@H](C)CC[C@H]2/C=C(\C)C(=O)O)[C@H](O)C1,inactive
5,CC(C)(C)NC(=O)[C@@H]1C[C@@H]2CCCC[C@@H]2CN1C[C@@H](O)[C@H](Cc1ccccc1)NC(=O)[C@H](CC(N)=O)NC(=O)c1ccc2ccccc2n1,inactive
6,CC1=C(/C=C/C(C)=C/C=C/C(C)=C/CO)C(C)(C)CCC1,inactive
7,O=CCCCC=O,inactive
8,IC(I)I,inactive
9,CCCCCCCC(=O)O,inactive
10,Cc1ccccc1,inactive
11,CC(C)=O,inactive
12,CCCCC/C=C\C/C=C\CCCCCCCC(=O)O,inactive
13,CCOC(C)=O,inactive
14,CCCCCCCC/C=C\CCCCCCCC(=O)O,inactive
15,Nc1ccn([C@H]2CS[C@@H](CO)O2)c(=O)n1,inactive
16,CC(O)CO (stereo unspecified),inactive
